Results on 40 compounds are retold here after PubChem BioAssay (Tox21).

Records with an inconclusive call do not appear. Where a call stands in place of a potency, no number is given. Activity calls are given as the source filed them. Calls come from the whole dose curve; as a rule, active = well fitted inhibition curve with a large enough effect in the repeat runs; inconclusive = weak or mixed curves, or effect the other way; inactive = no such curve, though single readings can be large or run the other way.
Potency is the fitted concentration of half-maximal effect.

The test has as its target Nuclear receptor ROR-gamma (Homo sapiens) (UniProt P51449). In words: qHTS assay to identify small molecule antagonists of the retinoid-related orphan receptor gamma (ROR-gamma) signaling pathway (AID 1159521; note: nearly all actives have a fitted effect of over 50% in size). Conditions: Tet-on RORgamma CHO cells, RORE-luciferase, 16 h; series mostly up to 92.4 µM. From the text:
U.S. Tox21 Program National Center for Advancing Translational Sciences [NCATS] NIH Chemical Genomics Center [NCGC] U.S. Environmental Protection Agency [EPA] National Institutes of Environmental Health Sciences [NIEHS] National Toxicology Program [NTP] U.S. Food and Drug Administration [FDA] Tox21 Assay Overview: Nuclear steroid hormone receptors are involved in many biological processes including inflammatory responses, cell proliferation, and apoptosis. Environmental factors or compounds disrupting these nuclear receptor pathways and gene expression may promote susceptibility to immunotoxicants and autoimmune diseases. One important group of these expression factors are the retinoid-related orphan receptors. To assess compounds that may interfere with the retinoid-related orphan receptor gamma (ROR-gamma) transcription factor, a cell-based luciferase assay was used. The CHO cell-based assay utilizes a TET-inducible ROR expression factor and ROR response element-LUC reporter gene. Reporter gene activity was induced using Doxycycline Hyclate and measured after 16 hr incubation. Tet-on ROR gamma CHO cells were used to screen against the Tox21 10K compound library for ROR gamma antagonists by quantification of decreased reporter gene activity in terms of decreased luminescence.
Tox21 Assay Protocol Summary: Tet-on ROR gamma CHO cells were dispensed at 1,000 cells in 4 uL of culture medium per well into white wall/solid bottom 1536-well plates using a Multidrop Combi (Thermo Scientific, Waltham, MA) dispenser. Following incubation at 37 C and 5% CO2 for 4 hr, 23 nL of compounds dissolved in DMSO, positive controls or DMSO only were transferred by a Pintool station (Kalypsys, San Diego, CA) and after 2 hr incubation at 37 C, one ul of 1 uM (final concentration) of Doxycycline Hyclate was added to all the wells by using a Flying Reagent Dispenser (FRD) (Aurora Discovery, San Diego, CA). After 16 hr incubation at 37 C and 5% CO2, 5 uL of ONE-Glo reagent (Promega Corporation, Madison, WI) was added to each assay plate using FRD. After 30 min incubation at room temperature, luminescence was quantified on a ViewLux plate reader (Perkin Elmer, Waltham, MA).
Consider `N#CCCN(CCO)CCO`, for which the Potency result was “inactive”. On to `CO/N=C(/C(=O)N[C@@H]1C(=O)N2C(C(=O)O)=C(COC(N)=O)CS[C@H]12)c1ccco1`, for which the Potency entry is “inactive”. For `C=C1CCC2CC1C2(C)C` (stereo not given), the Potency entry was “inactive”. The value for `O=C1c2ccccc2C(=O)c2c(O)c(O)cc(O)c21` was “inactive”. In the case of `CN1C(=O)c2ccccc2C1=O`, the Potency entry is “inactive”.

As for `O=C=Nc1cccc(C(F)(F)F)c1`, the Potency result was “inactive”. Consider `O=C=Nc1ccc(Cl)c(Cl)c1`, for which the Potency result is “inactive”. As for `Cc1cc(C)c(N)cc1C`, the Potency entry is “inactive”. In the case of `CCCCCCNC(=O)n1cc(F)c(=O)[nH]c1=O` it was “inactive”; in that of `CC(=O)NC1(c2cccc(F)c2)CCN(CC[C@@]2(c3ccc(Cl)c(Cl)c3)CN(c3ccccc3)C(=O)CO2)CC1`, 38.7 µM (active). On to `CCOc1ccccc1O[C@H](c1ccccc1)[C@H]1CNCCO1`, for which the Potency entry was “inactive”.

`CCn1cc(C(=O)O)c(=O)c2cc(F)c(N3CCNCC3)cc21`: the Potency result is “inactive”. In the case of `C[C@]12CC[C@@H]3c4ccc(O)cc4CC[C@H]3[C@@H]1CC[C@@H]2OC(=O)CCC1CCCC1`, the Potency was 30.6 µM (active).

For `O=C(/C=C/c1ccccc1)OCCc1ccccc1`, the Potency entry was “inactive”.

Turning to `CN1C(C(=O)Nc2ccccn2)=C(O)c2sccc2S1(=O)=O`, the Potency result is “inactive”. The value for `CC(=O)OCCN(CCOC(C)=O)c1ccc(N=Nc2ccc([N+](=O)[O-])cc2C#N)cc1` was “inactive”. Turning to `CCCCCCCCN`, the Potency entry was “inactive”. In the case of `Cc1ccccc1N=C(N)Nc1ccccc1C` it was “inactive”; in that of `CCCCCCCC/C=C\CCCCCCCCO`, “inactive”. Turning to `CCOC(=O)c1ccc(O)c(O)c1`, the Potency result was “inactive”. Take `CCCC(=O)C(=O)O`: the Potency entry is “inactive”. `CCC(C)(C)OC`: the Potency entry was “inactive”. For `CCC1NC(=O)c2cc(S(N)(=O)=O)c(Cl)cc2N1` (stereo not given), the Potency result is “inactive”.

As to `O=C(O)CCC(=O)C(=O)O`, the Potency entry was “inactive”. As to `CCCCCCCC/C=C\CCCCCCCCCCCC(=O)O`, the Potency result was “inactive”. The value for `O=C1CCCCCCCCCCOCCCCO1` was “inactive”. Regarding `CC(C)C=O`, the Potency entry is “inactive”.

Turning to `Nc1nnc(-c2ccc([N+](=O)[O-])o2)o1`, the Potency was 6.86 µM (active).

With `C(=C\c1ccccc1)/c1ccccc1`, the Potency entry is “inactive”. Consider `O=C1C(=O)c2ccccc2C(O)=C1C1CCC(c2ccc(Cl)cc2)CC1` (stereo not given), for which the Potency was 7.5 µM (active). For `OC(CCN1CCCC1)(c1ccccc1)C1CCCCC1` (stereo not given), the Potency result was “inactive”. In the case of `CCCCCCCCCI` it was “inactive”; in that of `CCC1CO1` (stereo not given), “inactive”; in that of `CC(=O)OCC(=O)NCCCOc1cccc(CN2CCCCC2)c1`, “inactive”. With `CCC(C)COC(C)=O` (stereo not given), the Potency entry was “inactive”. With `NCCNCCO`, the Potency entry was “inactive”.

On to `CCOC(=O)c1ccc(C#Cc2ccc3c(c2)C(C)(C)CCS3)nc1`, for which the Potency entry is “inactive”. Turning to `O=C(/C=C/c1ccc(O)c(O)c1)O[C@@H]1C[C@@](OC(=O)/C=C/c2ccc(O)c(O)c2)(C(=O)O)C[C@@H](O)[C@@H]1O`, the Potency entry was “inactive”. Turning to `O=C(O)CCCCCCCCCCCBr`, the Potency entry was “inactive”.

With `N#CCc1ccc(Cl)cc1Cl`, the Potency entry was “inactive”.
